Data on 91 compounds can be found in PubChem BioAssay AID463173 (ICCB-Longwood Screening Facility, Harvard Medical School, 2010).

Hit rate of the full screen: of about 52,000 compounds, about 4,300 (8.3%) were called active. The sample holds actives, similar compounds and a random draw of the others, so the mix is not that of the screen. Rule as the data show it: active = survival mostly below about 52% (no sharp cut-off); inactive = mostly above about 56%.

The test concerns DeltatarO mutant. In words: S. aureus survival, RN4220 and DeltatarO strains – OD600, teichoic acid synthesis inhibitors, primary screen (AID 463173). Particulars: S. aureus RN4220 wild type/DeltatarO growth, OD600, 18 h, active compounds read low, screened at 18.75 µg/mL (by protocol).
`CCSc1nc(-c2ccccc2OC)nc2c1Cc1c(CO)cnc(C)c1O2`: the survival was 80% (inactive).

`Cc1ccc(C(=O)CCCn2nnc(-c3ccncc3)n2)cc1C`: the survival was 100% (inactive).

As to `COc1cc(NC(=O)CSc2ccc(-c3sc(-c4ccccc4)nc3C)nn2)cc(OC)c1`, the survival is 19% (active).

For the compound `CCOc1ccc(S(=O)(=O)N2CCC(N3CCN(Cc4ccc(C)cc4)C(=O)C3=O)CC2)cc1`, the survival is 77% (inactive).

As for `COC(=O)c1cc(NC(=O)CCc2c(C)nc3c4c(C)cc(C)nc4nn3c2C)cc(C(=O)OC)c1`, the survival was 56% (active).

For `COc1ccc2nc(SCC(=O)NC3CCCCC3C)c(C#N)cc2c1` (stereo unspecified), the survival is 89% (inactive).

In the case of `COc1cc(OC)c(NC(=O)c2noc3c2CSc2ccccc2-3)cc1Cl`, the survival was 69% (inactive).

As for `COc1cccc(CNC(=O)CCc2c(C)nn(-c3ccc(N4CCOCC4)nn3)c2C)c1`, the survival is 100% (inactive).

For the compound `Cc1nn(CC(=O)Nc2cc(F)ccc2F)c(=O)c2cccn12`, the survival is 94% (inactive).

Turning to `CC(=O)N1CCc2cc(CNC(=O)Nc3ccc(Br)c(C)c3)ccc21`, the survival is 87% (inactive).

For `N#CC(C#N)=C(C(C#N)=C1Nc2ccccc2N1)c1ccccc1F`, the survival is 59% (inactive).

`Cc1cc(C)cc(NC(=O)c2cc(C)nc3c2c(C)nn3-c2ccccc2)c1`: the survival was -5% (active).

Take `Cc1ccccc1-c1noc(-c2ccc(N3CCCC3)c([N+](=O)[O-])c2)n1`: the survival is 65% (inactive).

Turning to `N/N=C1\C(=N/O)CCc2nonc21`, the survival is 95% (inactive).

As for `O=c1sc2ccccc2n1CCCOc1ccccc1`, the survival was 105% (inactive).

For the compound `CCN(CC)C(=O)c1sc2c(c1C)c(=O)n(-c1ccc(C)c(C)c1)c(=O)n2Cc1cc(=O)n2ccccc2n1`, the survival is 84% (inactive).

On to `COc1ccc(C(=O)Nc2nnc(C(C)C)s2)cc1OC`, for which the survival is 55% (inactive).

With `Cc1ccc2c(=O)cc(C(=O)Nc3ccc(S(=O)(=O)N(C)Cc4ccccc4)cc3)oc2c1C`, the survival is 92% (inactive).

With `CCOc1ccc(NC(=O)Cn2cc(S(=O)(=O)c3ccc(C)cc3)c(=O)c3cc(F)ccc32)cc1`, the survival was 74% (inactive).

As for `CC1CCN(S(=O)(=O)c2ccc3c(c2)N(CC(=O)NCCc2ccc(Cl)cc2)C(=O)CO3)CC1`, the survival was 87% (inactive).

Take `CCc1nc(-c2cc(S(=O)(=O)N3CCN(c4ccc(F)cc4)CC3)ccc2OC)no1`: the survival was 49% (inactive).

As for `CC1CCC(NC(=O)c2ccc3c(c2)N(Cc2ccccc2)C(=O)c2ccccc2S3=O)CC1` (stereo unspecified), the survival is 104% (inactive).

Regarding `Cc1c(C(=O)N(Cc2ccc(N(C)C)cc2)CC2CCCO2)oc2ccccc12` (stereo unspecified), the survival is 61% (inactive).

As to `Cc1ccc(-c2c(C(=O)NCCc3ccccc3)oc(=O)c3ccccc23)cc1`, the survival was 91% (inactive).

As for `Cc1cc(NC(=O)CCNS(=O)(=O)c2cccc3nsnc23)ccc1Br`, the survival was 102% (inactive).

For `CCc1ccc2oc(-c3ccc(NC(=O)c4cc5ccccc5o4)cc3)nc2c1`, the survival was 40% (active).

Take `O=C(Nc1ccc(F)cc1)c1ncn(-c2ccccc2)n1`: the survival was 86% (inactive).

As for `CS(=O)(=O)c1ccccc1-c1nnc(NC(=O)c2ccc3c(c2)OCCO3)o1`, the survival is -4% (active).

`NC1CCN(C(=O)NC2CCCCC2)CC1`: the survival was 89% (inactive).

As for `CCCCN(CCCC)C1=C(C(=O)c2ccccc2)N(CC)S(=O)(=O)c2ccccc21`, the survival was 60% (active).

As for `COc1ccc(Cn2nnnc2C(c2ccccc2)N2CCC(C)CC2)cc1` (stereo unspecified), the survival was 68% (inactive).

Take `COc1ccc(NC(=O)c2cc(C3CC3)nc3c2c(C)nn3-c2ccccc2)c(OC)c1`: the survival was 37% (active).

`Oc1ccccc1C1OCC(C2CC=CCC2)CO1` (stereo unspecified): the survival was 96% (inactive).

With `Cc1ccc(S(=O)(=O)c2nnn3c2nc(NCc2ccc4c(c2)OCO4)c2sccc23)cc1`, the survival is 113% (inactive).

As for `CCOc1ccc(CNC(=O)C2CCN(C(=O)N3CC(CC)Oc4ccc(C)cc43)CC2)cc1OC` (stereo unspecified), the survival was 77% (inactive).

As for `CCOC(=O)c1ccc(CN(Cc2ccc(F)cc2)S(=O)(=O)c2ccc(F)c(C(=O)Nc3ccc(Cl)cc3F)c2)cc1`, the survival is 79% (inactive).

`CCOC(=O)c1cc(-c2ccccc2)n(CC(=O)NCc2ccccc2OC)c1C`: the survival was 101% (inactive).

Take `Cc1nc2c(C(=O)NCc3ccccc3)cnn2c(C)c1Cc1ccc(F)cc1`: the survival was 83% (inactive).

`CCOC(=O)c1c(C)sc(-c2c(-c3cc(C)ccc3C)[nH]c3c2c(=O)[nH]c(=O)n3C)c1O`: the survival is 40% (active).

`COc1ccc(NC(=O)CC2C(=O)N(c3cccc(C)c3)C(=O)N2C2CCCCC2)cc1` (stereo unspecified): the survival was 69% (inactive).

For the compound `COc1ccc(-c2csc(-c3c(N)c(C(=O)c4ccc(OC)c(OC)c4)n4ccccc34)n2)cc1`, the survival was 75% (inactive).

For `CC1=C(C(=O)N(C)C)C(c2ccccc2Cl)NC(=O)N1` (stereo unspecified), the survival is 76% (inactive).

Turning to `CCOCCCNC(=O)C(c1ccccc1)N1Cc2ccccc2C1=O` (stereo unspecified), the survival was 96% (inactive).

With `COc1ccc(CNC(=O)c2cccc(-n3cnc4cccnc43)c2C)cc1`, the survival was 90% (inactive).

In the case of `Cc1cc(C)c(Nc2nn3c(=O)c4cc5c(cc4nc3s2)OCO5)c(C)c1`, the survival is 51% (inactive).

As to `CCc1ccccc1N(C)C(=O)c1cn(CC(C)C)c(=O)c2cc(OC)c(OC)cc12`, the survival is 73% (inactive).

Regarding `Cc1cc(C)cc(Nc2ncnc3sc4c(c23)CCCC4)c1`, the survival is 0% (active).

On to `CCOc1ccc(S(=O)(=O)N2Cc3ccccc3CC2C(=O)Nc2ccc(NC(C)=O)cc2)cc1` (stereo unspecified), for which the survival was 69% (inactive).

`Cc1ccc(N2CC(NC(=O)CCc3ccccc3)CC2=O)cc1C` (stereo unspecified): the survival was 101% (inactive).

Consider `Cc1ccc(C)c(C(=O)COC(=O)CCCC(=O)Nc2cc(C(F)(F)F)ccc2Cl)c1`, for which the survival was 25% (active).

Turning to `Cc1ccc(N2CC3=C(C2=O)C(c2ccc(Br)cc2)NC(=O)N3C)cc1` (stereo unspecified), the survival was 74% (inactive).

With `Cc1sc2c(c1C)c(=O)n(Cc1ccccc1)c(=O)n2Cc1ccc(F)cc1`, the survival was 109% (inactive).

Take `CC(C)c1ccc(OCC(=O)N(Cc2cccs2)C2CCS(=O)(=O)C2)cc1` (stereo unspecified): the survival was 51% (active).

With `CCC(C(=O)Nc1ccc(C)c(Cl)c1)n1c(=O)c(-c2ccccc2NC(C)=O)nc2ccccc21` (stereo unspecified), the survival is 63% (inactive).

As for `CC(=O)Nc1cc(NC(C)=O)cc(-c2nc3ccccc3[nH]2)c1`, the survival was 83% (inactive).

Consider `Nc1nnc2c(Nc3ccccc3)nc3nonc3n12`, for which the survival is 86% (inactive).

As for `CCCSc1ncc(Cl)c(C(=O)Nc2nc3ccc(OCC)cc3s2)n1`, the survival was 63% (inactive).

As for `Fc1ccc(CNc2nc(-c3ccccc3)cc(C(F)(F)F)n2)cc1`, the survival was 4% (active).

As for `Cc1cccc(CC(=O)NCCc2csc(-c3ccc(C(F)(F)F)cc3)n2)c1`, the survival was 101% (inactive).

Take `CCOc1ccc(C(=O)Nc2ccc3oc(-c4ccc5ccccc5c4)nc3c2)cc1`: the survival was 74% (inactive).

For `Cc1ccc(NC(=O)c2ccc(Br)cc2)c(C(=O)c2ccccc2)c1`, the survival is -2% (active).

With `CC1=Nc2cc(C(=O)N3CCC(C)CC3)ccc2Sc2ccc(Cl)cc21`, the survival was 90% (inactive).

`CC1CCCN(C(=O)c2cc3c(=O)n(C)c4ccccc4c3s2)C1` (stereo unspecified): the survival was 138% (inactive).

For `CCCCSc1ncc(C(=O)OCC)c(N)n1`, the survival was 78% (active).

For the compound `CSc1cccc(NC(=O)C2CCCN(S(=O)(=O)c3ccc4c(c3)CCCN4C(C)=O)C2)c1` (stereo unspecified), the survival was 71% (inactive).

On to `Cc1cccc(NC(c2ccccc2C)c2ccc3ccc(C)nc3c2O)n1` (stereo unspecified), for which the survival is 0% (active).

For `CC(C)c1ccc(NC(=O)CSC2=Nc3ccccc3C3=NC(CC(=O)NCCc4ccccc4)C(=O)N23)cc1` (stereo unspecified), the survival is 72% (inactive).

`CCOc1cccc(CC(=O)NCc2ccc3c(c2)CCN3C(=O)c2cccc(C)c2)c1OCC`: the survival was 54% (inactive).

As to `Cc1ccc(-n2nnnc2SCC(=O)NCCc2ccccc2)cc1C`, the survival was 42% (active).

Consider `O=c1[nH]c2ccc(NCc3ccccc3F)cc2[nH]1`, for which the survival was 94% (inactive).

As for `COc1cc2nc(Nc3cccc(C)c3)nc(N)c2cc1OC`, the survival was 67% (inactive).

As to `Cc1ccc(CNC(=O)C2CCCCN2S(=O)(=O)c2ccc(F)cc2)cc1` (stereo unspecified), the survival is 84% (inactive).

In the case of `CCOc1ccc(CNC(=O)C2CCN(S(=O)(=O)c3cn(C)cn3)CC2)cc1`, the survival was 99% (inactive).

`COc1ccc(N(Cc2cc3cccc(C)c3[nH]c2=O)C(=O)c2cccc(Cl)c2)cc1`: the survival was 67% (inactive).

Consider `COC(=O)c1c(NC(=O)Cc2cccs2)sc2c1CCCC2`, for which the survival is 119% (inactive).

With `COc1ccc(C)cc1Nc1c2c(nc3nc(-c4cccs4)nn13)CCCC2`, the survival was 91% (inactive).

Consider `CCN(CC)C(=O)N1CCN(C(=O)N(CC)CC)CC1`, for which the survival is 79% (inactive).

`O=C(Cn1ncc2ccsc2c1=O)N1CCN(c2ccc(Cl)cc2)CC1`: the survival is 78% (inactive).

On to `COC(=O)c1ccc(NC(=O)CSc2n[nH]c(CC(C)C)n2)cc1`, for which the survival is 36% (active).

With `Cc1c(C(=O)N2CCC(C)CC2)c(S(=O)(=O)NCc2ccccc2)c(C)n1C`, the survival was 66% (inactive).

`COc1ccc(/C=C/C(=O)N2CCC(c3nc4ccccc4o3)CC2)cc1OC`: the survival is 86% (inactive).

For `CC(=O)c1ccc(NC(=O)c2cc(C)nc3c2c(C)nn3-c2ccc(C)cc2)cc1`, the survival was 102% (inactive).

Regarding `Cc1cc(C)cc(-n2ccnc2SCC(=O)Nc2nc3ccc(C)cc3s2)c1`, the survival was 52% (active).

As to `N#Cc1ccc(-c2cccs2)nc1SCc1c(F)cccc1Cl`, the survival is 36% (active).

Regarding `CCn1c(CN2CCOCC2)nc2cc(NC(=O)c3cc(OC)c(OC)c(OC)c3)ccc21`, the survival is 89% (inactive).

As for `CC1=C(C)NC(=S)SC1`, the survival is 101% (inactive).

For `CCCCOc1ccc(C(=O)Nc2onc3c2CCCC3)cc1`, the survival is 49% (active).

In the case of `CC(CNC(=O)Cn1ccc2cc(S(=O)(=O)N3CCCCCC3)ccc21)c1ccccc1` (stereo unspecified), the survival was 109% (inactive).

On to `CCC1CC(/C(C)=N/NC(N)=O)OC1=O` (stereo unspecified), for which the survival is 71% (inactive).

For `O=c1c(=O)n(-c2cccc(Cl)c2)ccn1Cc1cccc(F)c1`, the survival was 66% (inactive).

Regarding `O=S(=O)(NCCS(=O)(=O)N1CCN(c2ccccc2)CC1)c1ccc(Br)cc1`, the survival was 91% (inactive).
